Targets with a hit are over-represented here; the source holds about 8,800 in all. About 0.5% of all pairs of compound and target were hits. A number with no mark means an inactive call.
Columns and labels:
Experiment in all cases: log2 fold change, soluble protein after heating vs DMSO (PISA); higher = thermal stabilisation; K562 lysate, 10 uM; active = over 0.2 and 3.5 SD of the protein, either way, in both replicates (recomputed)
nilotinib = compound: Cc1cn(-c2cc(NC(=O)c3ccc(C)c(Nc4nccc(-c5cccnc5)n4)c3)cc(C(F)(F)F)c2)cn1 [nilotinib]
In short: (§1)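 Dounce homogenisation of K562 pellets in PBS pH 7.4 with 1 mM MgCl2 produced a crude extract, used at 1 mg/mL protein. Exposure to 10 μM compound lasted 30 min, and aliquots were then heated for 3 min across 48°C-58°C, pooled and brought to 0.5% NP-40 at 4°C. The supernatant after 21,000xg for 90 min was quantified by TMTpro 16plex LC-MS/MS with channel sums equalised. Duplicate values are given as log-two fold change in thermal stability relative to solvent controls.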

[1] = compound: Cc1nc(Nc2n[nH]c3c2CN(C(=O)N[C@H](CN(C)C)c2ccccc2)C3(C)C)c2sccc2n1
In short: as §1

dasatinib = compound: Cc1nc(Nc2ncc(C(=O)Nc3c(C)cccc3Cl)s2)cc(N2CCN(CCO)CC2)n1 [dasatinib]
In short: as §1

[2] = compound: Cc1ncc(-c2ccnc(Nc3ccc(S(C)(=O)=O)cc3)n2)n1C(C)C
In short: as §1

[3] = compound: Cn1cc(-c2ccc3c(c2)CCN3C(=O)Cc2cccc(C(F)(F)F)c2)c2c(N)ncnc21
In short: as §1

quisinostat = compound: Cn1cc(CNCC2CCN(c3ncc(C(=O)NO)cn3)CC2)c2ccccc21 [quisinostat]
In short: as §1

tipifarnib = compound: Cn1cncc1[C@@](N)(c1ccc(Cl)cc1)c1ccc2c(c1)c(-c1cccc(Cl)c1)cc(=O)n2C [tipifarnib]
In short: as §1

[4] = compound: NC(=O)Nc1cc(-c2cccc(F)c2)sc1C(=O)N[C@H]1CCCNC1
In short: as §1

[5] = compound: NC(=O)c1cnc(N[C@@H]2CCCC[C@@H]2N)nc1Nc1cccc(-n2nccn2)c1
In short: as §1

[6] = compound: NC1(c2ccc(-c3nc4ccn5c(=O)[nH]nc5c4cc3-c3ccccc3)cc2)CCC1
In short: as §1

UniProt Q6IPR1, sequence (Q6IPR1 whole entry, looked up): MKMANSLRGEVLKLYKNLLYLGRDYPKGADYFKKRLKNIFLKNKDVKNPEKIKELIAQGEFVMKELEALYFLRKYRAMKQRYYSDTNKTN
UniProt P49356, sequence (P49356 whole entry, looked up): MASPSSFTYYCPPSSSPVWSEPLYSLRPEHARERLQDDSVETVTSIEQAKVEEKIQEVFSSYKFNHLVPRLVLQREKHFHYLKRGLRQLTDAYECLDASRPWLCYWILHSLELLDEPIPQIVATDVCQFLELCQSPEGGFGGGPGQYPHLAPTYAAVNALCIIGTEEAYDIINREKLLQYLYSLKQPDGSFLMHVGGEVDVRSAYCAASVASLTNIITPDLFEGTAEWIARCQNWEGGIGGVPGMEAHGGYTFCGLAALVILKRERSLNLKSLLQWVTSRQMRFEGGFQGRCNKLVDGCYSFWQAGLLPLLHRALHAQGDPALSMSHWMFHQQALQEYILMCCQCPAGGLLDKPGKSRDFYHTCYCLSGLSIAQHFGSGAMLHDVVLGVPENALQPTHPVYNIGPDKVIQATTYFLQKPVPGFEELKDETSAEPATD
UniProt Q9UJ14, sequence (Q9UJ14 whole entry, looked up): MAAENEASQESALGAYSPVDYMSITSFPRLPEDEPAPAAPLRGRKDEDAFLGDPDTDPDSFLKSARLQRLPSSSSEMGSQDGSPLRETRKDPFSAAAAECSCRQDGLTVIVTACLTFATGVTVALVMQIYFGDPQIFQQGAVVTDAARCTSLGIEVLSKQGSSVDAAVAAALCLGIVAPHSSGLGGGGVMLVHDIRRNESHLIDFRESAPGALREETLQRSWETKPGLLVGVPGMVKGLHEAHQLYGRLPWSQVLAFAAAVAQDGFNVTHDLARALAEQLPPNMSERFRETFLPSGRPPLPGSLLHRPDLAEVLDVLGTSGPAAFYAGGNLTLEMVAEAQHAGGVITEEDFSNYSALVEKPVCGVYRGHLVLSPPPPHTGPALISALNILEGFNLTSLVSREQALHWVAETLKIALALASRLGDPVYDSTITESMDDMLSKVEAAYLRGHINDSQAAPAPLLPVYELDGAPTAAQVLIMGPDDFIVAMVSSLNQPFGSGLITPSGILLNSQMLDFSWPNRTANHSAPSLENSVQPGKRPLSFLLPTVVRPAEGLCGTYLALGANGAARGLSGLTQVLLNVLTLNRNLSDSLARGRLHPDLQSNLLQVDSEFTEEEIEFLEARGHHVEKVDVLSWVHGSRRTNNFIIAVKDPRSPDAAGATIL
UniProt Q8TF64, sequence (Q8TF64 whole entry, looked up): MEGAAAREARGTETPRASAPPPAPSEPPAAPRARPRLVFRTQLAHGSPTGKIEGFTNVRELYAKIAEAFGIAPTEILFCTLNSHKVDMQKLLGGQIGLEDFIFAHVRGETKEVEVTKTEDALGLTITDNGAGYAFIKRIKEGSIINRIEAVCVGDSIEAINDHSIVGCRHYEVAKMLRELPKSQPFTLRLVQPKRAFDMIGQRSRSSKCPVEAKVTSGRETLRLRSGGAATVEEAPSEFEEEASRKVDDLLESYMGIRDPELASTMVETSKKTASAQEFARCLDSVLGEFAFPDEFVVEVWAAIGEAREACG
UniProt Q6P2E9, sequence (Q6P2E9 whole entry, looked up): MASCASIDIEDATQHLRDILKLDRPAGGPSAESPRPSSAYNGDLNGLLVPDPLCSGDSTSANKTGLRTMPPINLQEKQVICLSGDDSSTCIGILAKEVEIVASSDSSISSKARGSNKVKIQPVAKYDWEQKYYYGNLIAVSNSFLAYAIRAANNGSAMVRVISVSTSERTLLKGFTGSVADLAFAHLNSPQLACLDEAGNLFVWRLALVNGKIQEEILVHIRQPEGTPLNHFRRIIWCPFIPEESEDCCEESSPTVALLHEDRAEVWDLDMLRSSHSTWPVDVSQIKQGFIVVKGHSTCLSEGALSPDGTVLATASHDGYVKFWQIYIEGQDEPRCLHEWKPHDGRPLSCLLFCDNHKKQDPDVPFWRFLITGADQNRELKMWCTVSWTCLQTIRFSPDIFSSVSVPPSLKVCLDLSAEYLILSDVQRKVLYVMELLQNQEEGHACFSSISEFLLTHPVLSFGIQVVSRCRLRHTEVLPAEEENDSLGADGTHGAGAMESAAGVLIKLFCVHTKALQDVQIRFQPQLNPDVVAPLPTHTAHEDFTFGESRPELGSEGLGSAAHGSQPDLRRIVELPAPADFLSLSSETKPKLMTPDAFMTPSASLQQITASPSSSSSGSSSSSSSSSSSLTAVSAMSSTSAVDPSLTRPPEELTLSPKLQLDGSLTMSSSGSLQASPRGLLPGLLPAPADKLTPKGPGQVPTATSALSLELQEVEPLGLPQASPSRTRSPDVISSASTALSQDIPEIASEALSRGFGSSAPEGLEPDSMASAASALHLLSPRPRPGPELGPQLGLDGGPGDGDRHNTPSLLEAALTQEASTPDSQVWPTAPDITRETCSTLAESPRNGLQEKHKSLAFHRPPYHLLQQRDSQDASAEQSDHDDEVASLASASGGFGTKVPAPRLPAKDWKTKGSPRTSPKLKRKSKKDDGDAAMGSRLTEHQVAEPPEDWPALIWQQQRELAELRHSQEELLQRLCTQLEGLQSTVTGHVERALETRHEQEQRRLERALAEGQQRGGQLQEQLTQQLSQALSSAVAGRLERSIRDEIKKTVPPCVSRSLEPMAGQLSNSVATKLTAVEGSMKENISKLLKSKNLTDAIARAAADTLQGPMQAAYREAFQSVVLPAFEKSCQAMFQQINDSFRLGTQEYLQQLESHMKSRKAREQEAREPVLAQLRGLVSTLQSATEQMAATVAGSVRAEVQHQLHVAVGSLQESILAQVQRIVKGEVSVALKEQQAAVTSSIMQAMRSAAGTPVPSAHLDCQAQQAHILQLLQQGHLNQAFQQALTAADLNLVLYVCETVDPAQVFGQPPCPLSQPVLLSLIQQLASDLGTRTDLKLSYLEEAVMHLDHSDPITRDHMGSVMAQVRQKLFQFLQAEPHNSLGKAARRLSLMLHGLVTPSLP
UniProt P0DPD7, sequence (P0DPD7 whole entry, looked up): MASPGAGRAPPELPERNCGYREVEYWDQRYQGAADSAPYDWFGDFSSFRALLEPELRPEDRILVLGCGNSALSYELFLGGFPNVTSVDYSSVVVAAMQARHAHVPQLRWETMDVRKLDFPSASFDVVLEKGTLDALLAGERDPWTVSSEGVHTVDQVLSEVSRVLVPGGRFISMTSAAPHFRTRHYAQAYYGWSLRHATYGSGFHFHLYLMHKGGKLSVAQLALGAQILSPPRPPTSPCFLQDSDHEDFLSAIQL
UniProt Q96PY5, sequence (Q96PY5 whole entry, looked up): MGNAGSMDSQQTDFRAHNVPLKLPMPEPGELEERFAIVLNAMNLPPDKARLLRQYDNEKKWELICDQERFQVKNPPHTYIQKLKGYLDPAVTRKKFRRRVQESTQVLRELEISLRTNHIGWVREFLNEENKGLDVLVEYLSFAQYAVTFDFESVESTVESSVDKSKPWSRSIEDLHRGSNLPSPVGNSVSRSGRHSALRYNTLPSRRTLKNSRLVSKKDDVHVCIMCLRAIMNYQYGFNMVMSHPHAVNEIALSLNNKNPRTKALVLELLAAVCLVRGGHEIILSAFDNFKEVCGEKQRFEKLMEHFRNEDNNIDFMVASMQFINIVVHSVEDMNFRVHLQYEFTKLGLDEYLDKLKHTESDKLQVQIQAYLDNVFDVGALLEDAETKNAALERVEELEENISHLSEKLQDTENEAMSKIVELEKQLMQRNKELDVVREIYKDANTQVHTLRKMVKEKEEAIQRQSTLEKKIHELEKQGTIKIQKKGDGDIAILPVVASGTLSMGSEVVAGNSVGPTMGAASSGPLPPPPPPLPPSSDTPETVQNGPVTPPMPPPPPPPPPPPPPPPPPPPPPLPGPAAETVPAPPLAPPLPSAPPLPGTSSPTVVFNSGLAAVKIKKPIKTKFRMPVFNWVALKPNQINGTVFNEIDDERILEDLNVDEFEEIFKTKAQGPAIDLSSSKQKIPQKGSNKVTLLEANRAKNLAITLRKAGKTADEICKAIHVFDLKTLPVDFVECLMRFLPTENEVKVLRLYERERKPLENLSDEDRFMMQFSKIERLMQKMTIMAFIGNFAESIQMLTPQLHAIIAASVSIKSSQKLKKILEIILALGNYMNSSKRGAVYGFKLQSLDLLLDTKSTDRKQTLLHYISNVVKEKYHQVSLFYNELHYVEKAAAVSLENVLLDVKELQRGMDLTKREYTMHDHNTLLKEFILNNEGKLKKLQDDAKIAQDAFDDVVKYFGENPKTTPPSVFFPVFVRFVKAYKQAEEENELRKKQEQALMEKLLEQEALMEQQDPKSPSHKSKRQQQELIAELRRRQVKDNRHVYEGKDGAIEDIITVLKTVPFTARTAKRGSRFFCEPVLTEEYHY
UniProt Q9NYY8, sequence (Q9NYY8 whole entry, looked up): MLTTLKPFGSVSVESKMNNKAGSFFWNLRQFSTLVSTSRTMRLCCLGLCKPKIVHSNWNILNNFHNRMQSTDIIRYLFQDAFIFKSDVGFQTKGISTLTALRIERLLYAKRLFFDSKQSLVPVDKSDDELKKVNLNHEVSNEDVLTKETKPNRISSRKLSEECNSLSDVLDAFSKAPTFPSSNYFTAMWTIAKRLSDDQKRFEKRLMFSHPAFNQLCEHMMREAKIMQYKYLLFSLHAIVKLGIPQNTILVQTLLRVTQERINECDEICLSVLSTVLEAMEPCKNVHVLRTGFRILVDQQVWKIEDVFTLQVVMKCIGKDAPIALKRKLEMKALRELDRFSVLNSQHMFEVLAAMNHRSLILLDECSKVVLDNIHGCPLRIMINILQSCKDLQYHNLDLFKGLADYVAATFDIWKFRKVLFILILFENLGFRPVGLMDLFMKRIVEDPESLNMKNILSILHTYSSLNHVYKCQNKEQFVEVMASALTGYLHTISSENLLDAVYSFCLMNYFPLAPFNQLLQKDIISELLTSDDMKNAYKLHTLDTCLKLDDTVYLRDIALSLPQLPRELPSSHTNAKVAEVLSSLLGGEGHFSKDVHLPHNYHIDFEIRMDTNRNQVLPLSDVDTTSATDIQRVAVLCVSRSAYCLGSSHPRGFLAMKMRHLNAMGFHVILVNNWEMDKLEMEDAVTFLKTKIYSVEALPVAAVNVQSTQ

Target	log2 fold change (nilotinib)	log2 fold change [1]	log2 fold change (dasatinib)	log2 fold change [2]	log2 fold change [3]	log2 fold change (quisinostat)	log2 fold change (tipifarnib)	log2 fold change [4]	log2 fold change [5]	log2 fold change [6]
ETFRF1 (UniProt Q6IPR1)	-0.038	0.032	-0.01	-0.02	0.062	0.088	0.117	-0.028	0.071	0.046
GBA2 (UniProt Q9HCG7)	-0.063	0.114	0.059	-0.079	0.034	-0.101	-0.213	0.023	0.058	-0.074
FDX2 (UniProt Q6P4F2)	0.135	-0.025	0.058	-0.067	-0.006	-0.068	0.096	0.05	-0.068	0.052
EIF2D (UniProt P41214)	-0.034	0.028	-0.027	-0.009	0.002	-0.064	0.024	0.04	0.008	-0.041
FAM118A (UniProt Q9NWS6)	-0.017	-0.03	-0.043	-0.003	-0.082	-0.103	0.016	0.013	0.003	-0.023
FASTKD5 (UniProt Q7L8L6)	-0.072	0.032	-0.006	0.113	-0.027	-0.053	0.003	0.004	0.054	0.013
EPHX2 (UniProt P34913)	0.097	-0.036	0.005	0.027	0.007	0.02	0.021	-0.036	-0.021	-0.015
GGA2 (UniProt Q9UJY4)	-0.028	-0.047	-0.043	0	0.032	-0.022	-0.003	0.066	0.043	0.001
ELF2 (UniProt Q15723)	0.032	-0.007	-0.105	0.065	0.068	0.026	-0.043	-0.035	-0.02	0.032
FAM83A (UniProt Q86UY5)	-0.007	-0.069	-0.028	-0.016	-0.033	-0.088	-0.08	0.034	0.004	-0.019
GIPC3 (UniProt Q8TF64)	0.183	-0.602 (active)	-0.071	0.097	-0.009	-0.309	-0.067	0.134	0.045	0.016
ERI1 (UniProt Q8IV48)	0.004	-0.008	-0.012	0.035	0.041	-0.019	0.043	0.08	-0.019	0.058
ERLIN1 (UniProt O75477)	0.011	-0.031	-0.01	-0.034	0.033	0.107	0.049	-0.047	-0.009	0.035
DUS2 (UniProt Q9NX74)	0.021	-0.035	0.037	0.011	-0.024	0.088	-0.019	0	0.014	-0.045
DUS3L (UniProt Q96G46)	0.008	-0.022	-0.019	-0.014	0.004	-0.098	-0.017	0.026	0	-0.021
FAM98A (UniProt Q8NCA5)	-0.045	0.034	-0.034	0.018	-0.022	-0.042	0.009	-0.004	-0.028	-0.014
FASTKD2 (UniProt Q9NYY8)	-0.019	-0.006	-0.006	0.016	-0.026	-0.027	-0.02	0.049	0.027	0.015
FXR1 (UniProt P51114)	-0.139	0.031	0.028	-0.011	0.018	-0.057	-0.005	0.024	-0.001	-0.047
FNTB (UniProt P49356)	-0.005	0.016	0.018	-0.04	-0.022	-0.002	0.239 (active)	0.003	-0.011	-0.027
EEF1AKMT4 (UniProt P0DPD7)	-0.01	-0.064	-0.051	0.04	-0.109	0.075	0.004	0.105	0.096	-0.064
EDC4 (UniProt Q6P2E9)	0	0.007	-0.058	0.007	-0.002	-0.071	-0.001	0.01	0.027	0.011
EIF2B3 (UniProt Q9NR50)	0.001	0.001	-0.049	0.009	-0.024	-0.036	-0.013	0.022	-0.008	-0.009
GGT7 (UniProt Q9UJ14)	-0.061	-0.023	-0.083	0.014	-0.012	0.092	-0.008	0.071	0.007	0.02
ESRRA (UniProt P11474)	-0.121	0.016	0.061	0.035	-0.096	-0.038	0.008	0.158	-0.016	0.016
FMNL2 isoform 3 (UniProt Q96PY5)	-0.1	-0.087	0.101	-0.018	-0.028	-0.1	-0.012	-0.047	0.002	-0.021
EXOC3 (UniProt O60645)	-0.013	0.012	-0.06	0.039	0.021	-0.115	-0.018	0.063	0.005	-0.005
ENO2 (UniProt P09104)	0.006	0.017	0.036	0.025	0	-0.03	-0.021	0.001	-0.043	0.003
ECI2 (UniProt O75521)	0.085	-0.013	0.029	0.017	-0.01	0.023	-0.071	-0.027	-0.019	-0.022
EAPP (UniProt Q56P03)	0.039	0.018	0.024	-0.095	-0.001	0.017	0.002	0.021	0.038	-0.045

Source: the supplement of paper PMC10849652
